GDH-TPI counter-1 – counter-screen for M. tuberculosis FBA inhibitors: GDH-TPI coupled enzymes. GDH-TPI coupled enzyme counterscreen, NADH absorbance. inhibition, % at 4.8 µM. actives 1.2% (n = 360,000). AID 588335; in the data active = inhibition above about 30%;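 note: 0% = DMSO wells and 100% = wells lacking the enzyme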
FBA Mtb inh – inhibitors of M. tuberculosis fructose-bisphosphate aldolase. P9WQA3. purified M. tuberculosis FBA, fluorescence read-out. inhibition, % at 1 µM. actives 2.3% (n = 360,000);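 note: 0% = vehicle and 100% = reference inhibitor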
Rv3671c protease – inhibitors of M. tuberculosis serine protease Rv3671c. inhibition, % at 5.96 µM. P9WHR9. AID 2606. actives 0.048% (n = 320,000); in the data active = inhibition above about 38%;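 note: extracellular domain of Rv3671c used as enzyme; 0% = enzyme with DMSO and 100% = no enzyme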
Mtb UGM inh – Mtb UDP-galactopyranose mutase inhibition; P9WIQ1; purified UGM, fluorescence polarization probe displacement; inhibition, % at 10 µM; actives 0.06% (n = 320,000); in the data active = inhibition above about 10%, passing the limit was not always enough
Target sequence (P9WIQ1 whole entry, looked up): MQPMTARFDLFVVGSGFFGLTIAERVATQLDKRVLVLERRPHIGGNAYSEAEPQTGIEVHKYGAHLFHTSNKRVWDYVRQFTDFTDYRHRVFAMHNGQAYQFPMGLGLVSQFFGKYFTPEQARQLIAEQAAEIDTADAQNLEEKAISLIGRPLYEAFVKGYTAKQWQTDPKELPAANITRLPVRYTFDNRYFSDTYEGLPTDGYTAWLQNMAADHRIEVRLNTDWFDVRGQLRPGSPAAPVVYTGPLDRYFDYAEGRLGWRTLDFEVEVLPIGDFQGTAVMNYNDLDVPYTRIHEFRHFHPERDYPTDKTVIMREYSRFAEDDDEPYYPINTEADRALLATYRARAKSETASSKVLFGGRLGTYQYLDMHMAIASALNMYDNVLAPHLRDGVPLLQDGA
Mtb FBA confirm – confirmation of M. tuberculosis fructose-bisphosphate aldolase inhibitors. shares compounds with FBA Mtb inh. purified M. tuberculosis FBA, fluorescence read-out. inhibition, % at 1 µM. actives 78% (n = 5,600). AID 651616;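 note: 0% = vehicle wells and 100% = reference inhibitor wells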
GDH-TPI counter-2 – inhibits GDH-TPI coupling enzymes, flagging Mtb FBA hits; shares compounds with FBA Mtb inh; GDH-TPI coupled enzyme counterscreen, fluorescence; inhibition, % at 1 µM; actives 81% (n = 5,600); in the data active = inhibition above about 10%
GDH-TPI dose – GDH-TPI dose response counter-screen for Mtb FBA; shares compounds with FBA Mtb inh; GDH-TPI coupled enzyme assay, fluorescence, artifact counterscreen; IC50, µM; actives 79% (n = 170); AID 652145; call rule not given here
* marks the source's active call; other numbers are inactive results; · = no result shown; + = active, no number. This is a sample that favours compounds with a hit; in the whole collection about 3.5% have one here. Cut-off read from the data, not from the text of the source, unless noted: active = inhibition above about 27%; inactive = the rest.

SMILES	GDH-TPI counter-1	FBA Mtb inh	Rv3671c protease	Mtb UGM inh	Mtb FBA confirm	GDH-TPI counter-2	others
Nc1c(C(=O)NCc2ccco2)c2nc3ccccc3nc2n1CCN1CCCCC1	18	91*	-31	0	13	5	GDH-TPI dose=1.6*
CNc1nc(-c2cccs2)cc(C(F)(F)F)c1C#N	-2	58*	-4	0	78*	54*
O=C1NC(=O)c2cc(NC(=O)C3CCCCC3)ccc21	-6	44*	-5	0	132*	88*
Cc1ccc(-n2nc(C)c(NC(=O)COC(=O)c3ccccc3NCCO)c2C)cc1	16	68*	-3	-2	80*	65*
COc1ccccc1CNc1nc(-c2ccccc2CO)c2sccc2n1	6	51*	·	·	130*	90*
CCN1CCN(CCCNC(=O)c2cc3c(=O)[nH]c4ccccc4c3s2)CC1	7	89*	-4	0	6	-1
COc1ccc(CNS(=O)(=O)c2cn(C)c(=O)n(C)c2=O)cc1	4	1	9	-1	·	·
COC(=O)C1=C(C)NC2=C(C(=O)CCC2)C1c1cn(Cc2ccc(Br)cc2)nc1-c1ccccc1 (configuration not stated)	10	28*	-9	-3	41*	30*
CN1c2ccccc2Oc2nnc(N3CCN(Cc4ccccc4)CC3)cc21	6	57*	4	2	87*	82*
O=[N+]([O-])c1cccc(C=Nc2cccc3ccccc23)c1O	7	39*	-6	1	179*	157*
CCN(CC)c1ccc2c(O)cc(=O)oc2c1	23	22	13	0	·	·
NNC(=O)c1ccc(CSc2n[nH]c(=O)[nH]c2=O)cc1	25	-3	-10	0	·	·
Cc1onc(-c2ccccc2)c1C(=O)Nc1nnc(C(C)C)s1	1	-1	-6	3	·	·
Cc1ccc(NC(=O)C2(C)CCN2Cc2ccccc2OC(F)F)cc1 (configuration not stated)	8	0	·	·	·	·
CCN(C(=S)NC(=O)c1ccco1)c1cccc2ccccc12	5	29*	0	4	92*	73*
CCN1CC2(COC(=O)c3ccccc3N)CCC(OC)C34C5CC6C(OC)CC(O)(C5C6OC)C(O)(C(OC)C23)C14 (configuration not stated)	2	36*	-3	-2	-3	-6
CCc1cc2c(=O)c(-c3cscn3)coc2c(CN(C)C)c1O	20	41*	6	-1	161*	125*
CC1(C)OC(=O)C2=C(C[C@@H](C3CCCCC3)O[C@H]2c2ccc(Cl)cc2)O1	·	1	·	·	·	·
COc1ccccc1C(=O)Nc1ccnn1C1CCN(CC2CC=CCC2)CC1 (configuration not stated)	2	1	0	-3	·	·
CNC(=O)c1cc2cc(OC)ccc2oc1=O	-1	59*	0	-1	14	-4
Cc1ccc(CNC(=O)C2CCN(S(=O)(=O)c3c(C)noc3/C=C/N(C)C)CC2)cc1	23	-5	-17	-5	·	·
O=C(Nc1c(-c2ccc3c(c2)OCO3)[nH][nH]c1=O)c1cccc(C(F)(F)F)c1	·	0	·	·	·	·
Cc1cc(NC(=O)c2cc(-c3ccc(C)c(C)c3)nc3ccccc23)no1	4	22	-25	0	·	·
CCn1c(=N)c(S(=O)(=O)c2ccc(Cl)cc2)cc2c(=O)n3ccccc3nc21	·	·	6	·	·	·
CCC(O)CNc1nc(SC)nc2sc3c(c12)CCN(C)C3 (configuration not stated)	17	84*	-5	0	0	-6
SMILES	GDH-TPI counter-1	FBA Mtb inh	Rv3671c protease	Mtb UGM inh	Mtb FBA confirm	GDH-TPI counter-2	others
O=C(O)Cn1c(-c2ccccc2)nc2ccccc21	9	8	4	0	·	·
CC(C)C(=O)Nc1ccc2c(c1)C(=O)NC2=O	4	46*	9	1	15	13*
Cc1c(C)c2ccc(OCC(=O)Nc3ccccn3)cc2oc1=O	1	4	6	0	·	·
O=C(Nc1ccc(-c2nc3ccccc3o2)cc1)C1CCCO1 (configuration not stated)	18	34*	5	-1	-3	-2
O=C(O)C(Oc1ccc2c(c1)oc(=O)c1ccccc12)c1ccccc1 (configuration not stated)	9	92*	1	0	37*	30*
CC(C)(C)Nc1c(C2CCNCC2)nc2c(OCc3ccccc3)cccn12	·	2	·	·	·	·
CCOc1ncccc1C(=O)OC(C)C(=O)Nc1ccc(Cl)cn1 (configuration not stated)	8	3	·	·	·	·
CC(O)CNc1ccc(-c2n[nH]c(=O)c3ccccc23)cc1[N+](=O)[O-] (configuration not stated)	14	-5	-6	-2	·	·
COc1ccc(-c2c(C#N)c(N)nc3c2CCC3)cc1	2	53*	-2	-2	136*	93*
COc1ccc(NC(=S)Nc2cccc3ccccc23)cc1OC	7	42*	2	2	35*	33*
Cc1cc(OCC(=O)NC2CC(C)(C)NC(C)(C)C2)c2c(C)cc(=O)oc2c1	3	94*	0	1	132*	114*
CSc1ccc(/C=C(/NC(=O)c2ccco2)C(=O)N2CCCCC2)cc1	24	-2	3	-2	·	·
O=C(NCC1CCCO1)c1cnn2c(C(F)F)cc(C3CC3)nc12 (configuration not stated)	2	11	·	2	·	·
Clc1ccc(-c2nnc(-c3ccco3)o2)cc1	5	72*	-18	0	+	+
Cc1cc(=O)oc2cc(OCC(=O)OCC(=O)NC(C)C)ccc12	13	48*	3	-3	107*	85*
CN1C(=O)c2ccccc2N(C)C1c1ccccc1Cl (configuration not stated)	-7	64*	4	-4	57*	38*
COC1OC(CO)C(O)C(O)C1O (configuration not stated)	2	33*	6	0	55*	45*
CCOc1ccc(CN2CCNC(=O)C2CC(=O)NCCc2nc(C)c3c(n2)CCC3)cc1 (configuration not stated)	5	28*	·	·	+	154*
Cc1nnc(NC(=O)c2cc(-c3ccco3)nc3ccccc23)s1	17	10	-3	0	·	·
COc1cccc2cc(-c3ccccc3)c(=O)oc12	-1	3	-12	1	·	·
CCCOc1ccc(-c2nc(C#N)c(NCCCn3ccnc3)o2)cc1	15	105*	6	2	105*	81*
COc1ccccc1-n1c(SCc2cc(=O)oc3cc(O)ccc23)nc2ccccc2c1=O	8	72*	-51	4	2	2
Cc1ccc(-c2cc(C(=O)NCCCN3CCCC3)c3ccccc3n2)cc1C	10	35*	-6	-3	95*	57*
CCC(C)NS(=O)(=O)c1cc2c3c(c1)CCN3C(=O)CC2 (configuration not stated)	17	8	1	0	·	·
CCOC(=O)C1(C)CCCN1C(=O)c1ccc2ccccc2c1 (configuration not stated)	7	-2	·	·	·	·
O=C(CNC(=O)c1ccc2c(c1)OCCO2)N/N=C/c1ccco1	1	1	6	-1	·	·
COc1cccc2c1cc1c(=O)n(CC(=O)N3CCCC3)nc(C)n12	-2	80*	·	·	9	2
N#Cc1nc(-c2ccc(OCc3ccccc3)cc2)oc1NCCCn1ccnc1	0	7	6	-1	·	·

Screening data: PubChem BioAssay, several laboratories
